Data published in PubChem BioAssay AID694 (Emory University Molecular Libraries Screening Center, 2007).
The campaign covered roughly 1,300 compounds. About 25 (2%) were called active. The rule behind the calls is not given here. The list comes from a sample in which actives are over-represented; it also holds similar structures and randomly drawn compounds.

Molecular target: Estrogen receptor (Homo sapiens) (UniProt P03372)
Assay: ERα coactivator peptide binding inhibitors, primary screen, biochemical, LOPAC library, TR-FRET (AID 694);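 note: receptor was agonist-bound with estradiol present during the assay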
Details: TR-FRET ERalpha-coactivator peptide binding, stronger effect = higher value

Sequence of Estrogen receptor (Homo sapiens) (P03372 whole entry, looked up): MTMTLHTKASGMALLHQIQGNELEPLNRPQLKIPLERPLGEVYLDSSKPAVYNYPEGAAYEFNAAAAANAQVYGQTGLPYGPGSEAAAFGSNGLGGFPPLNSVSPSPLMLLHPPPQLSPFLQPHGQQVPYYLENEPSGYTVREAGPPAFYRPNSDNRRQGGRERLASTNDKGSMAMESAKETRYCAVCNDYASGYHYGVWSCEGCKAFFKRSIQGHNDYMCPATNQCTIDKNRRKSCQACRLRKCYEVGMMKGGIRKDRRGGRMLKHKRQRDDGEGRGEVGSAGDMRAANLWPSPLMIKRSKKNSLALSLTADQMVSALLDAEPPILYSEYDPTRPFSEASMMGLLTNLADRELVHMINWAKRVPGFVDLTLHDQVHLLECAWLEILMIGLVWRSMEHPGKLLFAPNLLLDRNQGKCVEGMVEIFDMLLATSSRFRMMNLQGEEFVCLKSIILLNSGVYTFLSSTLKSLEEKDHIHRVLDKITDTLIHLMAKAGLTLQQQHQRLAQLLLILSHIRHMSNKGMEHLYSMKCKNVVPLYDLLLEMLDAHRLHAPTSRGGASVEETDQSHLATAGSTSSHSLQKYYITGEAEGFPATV

Compound | inhibition (at 45 µM) | inhibition (inhibition, at 15 µM) [%]
CCCCCCCC/C=C\CCCCCCCC(=O)NCCO | 7.02% (inactive) | 9.1
CCCn1c(=O)c2c(ncn2C)n(CCC)c1=O | 5.51% (inactive) | -1.66
O=[N+]([O-])c1cccc2c(Br)[nH]nc12 | -0.31% (inactive) | -5.48
O=c1c(O)c(-c2cc(O)c(O)c(O)c2)oc2cc(O)cc(O)c12 | 84% [fluorescence artefact?] (active) | 62.7
NCCSSCCN | -10.9% (inactive) | -6.09
O=Nc1ccc2oc(=O)ccc2c1 | 0.4% (inactive) | 0.59
CN(C)CCOC(c1ccccc1)c1ccccc1 | 0% (inactive) | 1.48
CN(C)CCCN1c2ccccc2Sc2ccc(C(F)(F)F)cc21 | 1.43% (inactive) | 1.81
CC(=O)NCCc1c[nH]c2ccc(O)cc12 | -5.1% (inactive) | 4.29
COc1ccccc1CNCCCCCCNCCCCCCCCNCCCCCCNCc1ccccc1OC | 10.9% (inactive) | 6.92
O=c1[nH]cnc2[nH]ncc12 | -22.8% (inactive) | -0.71
CNC(=O)Oc1ccc2c(c1)[C@]1(C)CCN(C)[C@@H]1N2C | -8.56% (active) | 56.6
Nn1nnc2ccccc21 | -3.33% (inactive) | -2.11
COC(=O)c1c(-c2cc(OC)c(OC)c(OC)c2)c2ccnc(OCc3ncccn3)c2c(=O)n1Cc1ccnc(C)c1 | -0.01% (inactive) | 7.82
COc1cc(/C=C(\C#N)C(=O)c2ccc(O)c(O)c2)cc(I)c1O | 28.7% (inactive) | 13.7
CC[C@@H](C)[C@H]1O[C@]2(CC[C@@H]1C)C[C@@H]1C[C@@H](C/C=C(\C)[C@@H](O[C@H]3C[C@H](OC)[C@@H](O[C@H]4C[C@H](OC)[C@@H](O)[C@H](C)O4)[C@H](C)O3)[C@@H](C)/C=C/C=C3\CO[C@@H]4[C@H](O)C(C)=C[C@@H](C(=O)O1)[C@]34O)O2 | -0.86% (inactive) | 3.41
OCC1NCC(O)C(O)C1O (stereo unspecified) | -2.36% (inactive) | -2.41
N[C@@H](CCCC(=O)O)C(=O)O | -21.2% (active) | 50.5
O=c1cc(O)cc(/C=C/c2ccc(O)c(O)c2)o1 | 5.73% (inactive) | 4.2
CSc1ccc2c(c1)N(CCC1CCCCN1C)c1ccccc1S2 (stereo unspecified) | 13.6% (inactive) | 10.5
CC#C[C@]1(O)CC[C@H]2[C@@H]3CCC4=CC(=O)CCC4=C3[C@@H](c3ccc(N(C)C)cc3)C[C@@]21C | 4.52% (inactive) | 1.37
Oc1ccc(O)cc1 | 0.27% (inactive) | -2.06
CCOC(=O)Nc1ccc(NCc2ccc(F)cc2)nc1N | -2.33% (inactive) | -0.39
C=CCN1CCc2c(cc(O)c(O)c2Cl)C(c2ccccc2)C1 (stereo unspecified) | -1.29% (inactive) | -1.34
COc1cc(=O)n(C)c2c(OCC(O)C(C)(C)O)cccc12 (stereo unspecified) | -4.43% (inactive) | 3.61
COC(=O)[C@H]1[C@H]2C[C@H]3c4[nH]c5ccccc5c4CCN3C[C@H]2CC[C@@H]1O | 1.18% (inactive) | 3.29
CC(C)(C)c1onc(OCP(=O)(O)O)c1CC(N)C(=O)O (stereo unspecified) | -28.3% (inactive) | -2.65

Compound | inhibition (at 45 µM) | inhibition (inhibition, at 15 µM) [%]
CC(=O)O[C@H]1CC2(C)[C@@H](C[C@@H](O)[C@H]3[C@@]4(C)CC[C@@H](O)[C@@H](C)[C@@H]4CC[C@@]32C)C1=C(CCC=C(C)C)C(=O)O (stereo partly specified) | 80.4% (inactive) | 14.2
CCSC(=N)N | -21.8% (inactive) | 0.66
NC(=O)c1cccc(N)c1 | -6.67% (inactive) | 0.5
Nc1nc(SCc2ccc([N+](=O)[O-])cc2)c2ncn([C@@H]3O[C@H](CO)[C@H](O)C3O)c2n1 (stereo partly specified) | -19.1% (inactive) | -4.91
N=c1c[n+](N2CCOCC2)[n-]o1 | 3.79% (inactive) | 4.24
NC(N)=NCCCCN=C(N)N | -1.43% (inactive) | 22.8
Nc1ncn([C@@H]2O[C@H](CO)[C@@H](O)[C@H]2O)c(=O)n1 | -1.93% (inactive) | -4.32
COc1ccc2c(c1)c(CC(=O)N1CCOCC1)c(C)n2C(=O)c1ccc(Cl)cc1 | 2.58% (inactive) | 0.53
CN(C)CCCO[C@@H]1[C@H]2OC(C)(C)O[C@H]2O[C@@H]1C(O)CO (stereo partly specified) | 6.83% (inactive) | -5.23
CCCCCCC/C=C\CCCCCCCCC(=O)O | 63.2% (inactive) | 46.6
CCCCOC(=O)NS(=O)(=O)c1sc(CC(C)C)cc1-c1ccc(Cn2c(CC)nc3c(C)cc(C)nc32)cc1 | 8.38% (inactive) | 2.57
CCCCCCCCCCC/C=C\C(C)(C)/C=C\CCCC(=O)O | 33.3% (inactive) | 17.4
NCCCCNS(=O)(=O)c1cccc2c(Cl)cccc12 | -24.3% (inactive) | 2.07
CN(C)CCCCSC(=N)N | -2.28% (inactive) | 0.11
OC[C@H]1O[C@@H](n2cnc3c(N[C@H]4CC5CCC4C5)ncnc32)[C@H](O)[C@@H]1O (stereo partly specified) | -7.11% (inactive) | -3.27
NS(=O)(=O)c1cc2c(cc1Cl)NC=NS2(=O)=O | -2.72% (inactive) | 1.82
C/C(=C\c1ccc(C(=O)O)cc1)c1ccc2c(c1)C(C)(C)CCC2(C)C | 40.9% (inactive) | 34.2
Cc1cc(N)c2ccccc2[n+]1CCCCCCCCCC[n+]1c(C)cc(N)c2ccccc21 | 19.8% (inactive) | 30.1
CC(C)C[C@H](NC(=O)[C@@H](O)[C@H](N)Cc1ccccc1)C(=O)O | -3.72% (inactive) | 0.08
COc1ccc(/C=C/C(=O)Nc2ccccc2C(=O)O)cc1OC | 3.42% (inactive) | 4.38
Cn1c(=O)c2c(nc(/C=C/c3cccc(Cl)c3)n2C)n(C)c1=O | 0.97% (inactive) | -2.61
Cn1cc(C(F)(F)F)nc1-c1ccc(OCC(O)CNCCOc2ccc(O)c(C(N)=O)c2)cc1 (stereo unspecified) | -4.07% (inactive) | -6.05
CN1CCc2c(cc(O)c(O)c2Cl)C(c2cccc(Cl)c2)C1 (stereo unspecified) | 7.51% (inactive) | 4.56
CC(C)[C@@H]1NC(=O)[C@H](CCCCN)NC(=O)[C@@H](Cc2c[nH]c3ccccc23)NC(=O)[C@H](Cc2ccc(O)cc2)NC(=O)[C@H](C)N(C)C(=O)[C@H](Cc2ccccc2)NC1=O | 5.89% (inactive) | -1.62
O=C1c2c(O)cc(O)cc2OC(c2ccc(O)c(O)c2)C1O (stereo unspecified) | 7.88% (inactive) | 5.23
CC(C)C[C@H](N)CSSC[C@@H](N)CC(C)C | 0.5% (inactive) | -0.82
